Test results from ChEMBL document CHEMBL3988442, “University of Dundee, Small-Polar-MMV Screening Library” (2021).
Out of some 48,000 compounds screened, about 13,000 (27%) showed an effect of 50% or more. This is one part of the list.

These compounds were tested on Wolbachia pipientis (assay: Anti-Wolbachia Cell-Based Screen). Details: 5 µM.
Format: functional
Parameters: scale not given: in the data most compounds retested in dose-response had high values

Compound	Percent Effect [%]
Cc1noc(C2CCN(C(=O)CCNc3ncccn3)CC2)n1	14.51
C1CN(CC2CCOCC2)Cc2c(COCC3CC3)nnn2C1.O=C(O)C(F)(F)F	2.92
CN(c1ccc(OCc2cnc(Cl)s2)cc1)S(C)(=O)=O	2.089
Cc1ccc(CN(C)C(=O)c2n[nH]c(N)c2-c2ccccc2)o1	90.65
CN(Cc1ccccc1OC(F)(F)F)C(=O)C1CCCN(C(N)=O)C1 (configuration not stated)	15.24
O=C(O)c1ccc(CC2CCN(Cc3ccc(-c4cc[nH]n4)o3)C2)cc1 (configuration not stated)	103.3
Cc1ccccc1-c1cc(CC2(C(=O)O)CCOCC2)on1	97.16
Cc1ccc2c(n1)N(CC(C)C)CCN(C(=O)Cc1ccccn1)C2.O=C(O)C(F)(F)F.O=C(O)C(F)(F)F	1.939
O=C1[C@@H]2C[C@H](O)CCN2C(=O)CN1CCSc1ccccn1	99.26
Cc1csc(CNC(=O)NC2CCN(c3ncccn3)CC2)n1	3.023
O=C(NCC1CC1)[C@@H]1CCO[C@@H]2CCN(CCc3ccccc3)C[C@H]21.O=C(O)C(F)(F)F	103.2
CC(C)COCc1cncc2c1CCN(C(=O)c1cscn1)C2.O=C(O)C(F)(F)F	82.53
O=C(CC1CC1)N[C@@H]1CN(C(=O)c2ccsc2)C[C@@H]2CCCO[C@@H]21	100.4
COc1ccc2c(c1)C1(CCN(Cc3ccncc3)CC1)N(C)CC2	-5.195
COCCN(CCOC)c1ncccc1I	19.77
CNC(=O)Cc1ccc(NC(=O)NCc2nc(C)sc2C)cc1	5.733
O=C(C1CC1)N1CCC2(CC1)CNCc1ccccc12	1.154
Cn1ccnc1CN1CCC2(CC1)CN(c1cncnc1)C(=O)CO2.O=C(O)C(F)(F)F	-21.12
Cc1nc(CCC(=O)NCC(N)=O)cc(C2CCNCC2)n1	128.9
CCNC(=O)N1CCN(C(=O)c2cc(Cl)cc3cccnc23)CC1	-12.31
CCn1cnnc1CNC(=O)N(C)Cc1ccc(F)c(F)c1	-10.5
Cc1cnn(CC2CCCN2Cc2nc3ccccc3n2C)c1 (configuration not stated)	0.7122
Cn1nc(Cn2ccnc2)c2c1CN(c1nccs1)C2.O=C(O)C(F)(F)F.O=C(O)C(F)(F)F	4.707
COC(=O)C(c1cc(F)ccc1F)N(C)C(=O)c1cnccn1 (configuration not stated)	118.4
COC[C@H]1CCC[C@]12CN(C(=O)NCc1ccccc1)CCO2	18.34
Cc1nc(Cn2nc(C3CCNCC3)n(Cc3ccccc3)c2=O)no1	-19.55

Compound	Percent Effect [%]
CCc1cnc(C)nc1N1CCN(C(N)=O)CC1	-3.33
Cc1noc(CN2CC(=O)N(C)c3ccccc3C2=O)n1	12.92
Cc1ccc(NC(=O)NC(C)c2nc[nH]n2)s1 (configuration not stated)	10.15
Cc1noc(C)c1C(=O)N1CC[C@H]2C[C@@H](c3ccncn3)O[C@@H]2C1	-6.202
Cc1cc(NCCCNS(C)(=O)=O)nc2ccccc12	-15.92
O=C(Nc1cc(C(F)(F)F)c[nH]c1=O)C1CCNCC1	76.16
O=C(NC[C@H]1OC[C@@H]2CCN(c3ncccn3)C[C@@H]21)c1ccnnc1	8.157
Cc1cc(NC(=O)Cn2cnc(-c3cccs3)cc2=O)no1	10.41
Cc1cc(C2CCCN2C(=O)NCc2cccnc2)on1 (configuration not stated)	-8.527
Cc1ccc(NCCCNc2nccc(-c3cn(C)nc3C)n2)nc1	4.133
Cc1nn(CCO)c(C)c1CNC1CCCCc2ccccc21 (configuration not stated)	2.659
CCOC(C)C(=O)NCCNS(C)(=O)=O (configuration not stated)	99.51
Cc1cccc(=O)n1CCCNc1ncnc2c1CCNCC2	-13.78
COCCC(=O)N1CCOCC2(CCN(Cc3cccs3)C2)C1.O=C(O)C(F)(F)F (configuration not stated)	93.92
Cc1nc(-c2ccc(CC(=O)N3CCN(C(=O)C4CC4)CC3)cc2)cs1	16.03
Cn1cc(N2CCC(Nc3ccc4nccnc4n3)C2=O)cn1 (configuration not stated)	-8.237
COCc1cc(O)nc(C2CCCN(Cc3ccc(F)cc3)C2)n1 (configuration not stated)	105.5
COCCC(=O)N1CCC(NC(=O)c2cscc2C)CC1	4.5
COc1ccccc1C(=O)NCc1n[nH]c(C)n1	3.11
COCCC1(CO)CCCN(Cc2ccc(F)c(C)c2)C1 (configuration not stated)	-0.7036
CC(O)CN1CCC(CNCc2cccc(C(N)=O)c2)CC1 (configuration not stated)	1.784
CC(C)c1nccn1C(C)C(=O)NC1Cc2ccccc2C1 (configuration not stated)	10.2
CN(Cc1ccc(C(N)=O)cc1)c1ccc(C(F)(F)F)cn1	16.53
CCCS(=O)(=O)N1CCN(C(=O)CO)CC1	9.785
CCC(C(=O)NCc1ccncc1)N(c1ccc(F)cc1)S(C)(=O)=O (configuration not stated)	-11.09
N#Cc1cccc(C(=O)N2CC(c3nc(-c4cccnc4)no3)C2)c1	18.62
